Calls of active or inactive are those of the source. How the source made its calls: active means hit-call score of the fitted dose curve at least 0.9, where 1 is the maximum; inactive means score below 0.9.

Read-out in this assay: Tumor necrosis factor receptor superfamily member 6 (Homo sapiens) (UniProt P25445)
Kind of assay: LTEA_HepaRG_FAS: Life Technologies and Expression Analysis (LTEA) Assay for Fas cell surface death receptor (FAS) using HepaRG (AID 2283447). Conditions: mRNA level, 48 h; actives raise or lower the signal. On the procedure:
LTEA_HepaRG is a cell based, multiplexed-readout assay that uses HepaRG, a human liver cell line, with measurements taken at 48 hours after chemical dosing on a 96-well plate.LTEA_HepaRG_FAS is one of 102 assay component(s) measured in the LTEA HepaRG cell culture assay. It is a marker of Cell proliferation, survival, death.Data from the assay component LTEA_HepaRG_FAS was analyzed into 1 endpoint. This assay endpoint, LTEA_HepaRG_FAS, was analyzed with bidirectional fitting relative to DMSO as the negative control and baseline of activity. Using a type of inducible reporter, measures of mRNA induction for gain or loss-of-signal activity can be used to understand regulation of transcription factor activity. To generalize the intended target to other relatable targets, this assay endpoint is annotated to the cytokine receptor intended target family, where the subfamily is TNF receptor.
A total of 1060 chemcials from the ToxCast library were tested in eight-point concentration-response experiments. Cell culture and cytotoxicity assays were conducted at Thermo Fisher Scientific's Custom Services facility (Madison, WI). A single lot of human HepaRG cells (Thermo Fisher Scientific, Frederick, MD) was used for the cell culture experiments. 96-well format collagen type I coated plates of human HepaRG cells were prepared using established methods. Briefly, cryopreserved HepaRG cells were thawed, plated at a density of approximately 100,000 cells/well in HepaRG Thaw, Plate, and General Purpose media (HPRG770, Thermo Fisher Scientific), and incubated for 48 hours. 0.5% DMSO was selected as vehicle control to balance the requisite need of DMSO in HepaRG cultures to maintain differentiation (for example, baseline metabolism, proportions of hepatocytes vs. cholangiocytes), while enabling further hepatic receptor pathway activation (for example, PXR and CAR) in response to chemical exposure. 48 hours after plating, the culture medium was replaced with HepaRG Serum-Free Incudtion Media. Cells were exposed to each test chemical in duplicate and maintained in CO2 incubators for another 48 hours. Chemical plates were thawed to room temperature and 200x concentrations of treatment groups were prepared. 8-point conentration-reponse curves were made with the highest exposure at 100 uM, followed by half-log dilutions, all in 0.5% DMSO. Each test plate contained variouse controls, induction positive controls (1mM phenobarbital), cytotoxicity positive controls ([…] aflatoxin B1), vehicle controls (0.5% DMSO), and total lysis controls (0.5% DMSO). Cell morphology images were taken using an Essen IncuCyte FLR automated microscope, with six 96-well plates imaged in about 24 minutes. Images were captured and exported and JPEG files. Spent culture media was transfered to black-well plates for the LDH assay, and remaining media was sorted at -80 C for later use. Cells were treated with RLT buffer and frozen until shipped for gene expression analysis. Total RNA was isolated from the cell suspension in 75 uL of Buffer RLT (Qiagen, Germantown, MD 20874) by Quintiles/Expression Analysis (Durham, NC) using a custom isolation procedure. Total RNA from each plate well was transferred to a preamplification plate. Fluidigm's 96.96 Dynamic ArrayTM (Fluidigm, Amsterdam, the Netherlands) technology was used for gene expression analyses by quantitative reverse transcription polymerase chain reaction (qRT-PCR, performed by Quintiles/Expression Analysis, Durham, NC)89. Standard TaqManTM Assays (Applied Biosystems/ThermoFisher Scientific, Foster City, CA) were used to assess the expression of 93 genes selected based on their selectivity and sensitivity to important hepatic receptors known to be modulated by environmental chemicals; importance in human hepatocyte functionality; and hepatotoxicity. […]
Take `COC(=O)Nc1nc2ccccc2[nH]1`: the call was inactive.

For `CCCSC(=O)N(CCC)CCC`, the compound was classed as inactive.

On to `CN(C)[C@@H]1C(=O)C(C(N)=O)=C(O)[C@@]2(O)C(=O)C3=C(O)c4c(O)cccc4[C@@](C)(O)[C@H]3C[C@@H]12`, for which the result was inactive.

`C1=Cc2cccc3cccc1c23`: the call was inactive.

On to `CCCCC(CC)COC(=O)c1ccc(C(=O)OCC(CC)CCCC)c(C(=O)OCC(CC)CCCC)c1` (stereo not given), for which the result was inactive.

For `O=Cc1ccco1`, the result was inactive.

With `[As]#[In]`, the call was inactive.

Consider `ClC1=C(Cl)C2(Cl)C3C(Cl)C=CC3C1(Cl)C2(Cl)Cl` (stereo not given), for which the call was inactive.

With `CCCCCCCCCCCCCN1CC(C)OC(C)C1` (stereo not given), the compound was called inactive.

As for `OCCOCCO`, the result was inactive.

On to `[Cl-].[Cl-].[Hg+2]`, for which the result was inactive.

As to `CN(C)C(=O)Nc1ccc(Cl)cc1`, the outcome was inactive.

`O=C(N[C@H](c1ccccc1)[C@@H]1CN2CCC1CC2)c1c(Cl)ccc(C(F)(F)F)c1Cl`: the outcome was inactive.

Turning to `O=C(Oc1ccc(Br)cc1)N1CCN2CCC1CC2`, the result was inactive.

Consider `CCN(CC)CCO`, for which the call was inactive.

Regarding `CCCCCCCCOC(=O)c1ccc(C(=O)OCCCCCCCC)c(C(=O)OCCCCCCCC)c1`, the result was inactive.

`O=C(O)C1C2CCC(O2)C1C(=O)O` (stereo not given): the result was inactive.

On to `O=[N+]([O-])C(Br)(CO)CO`, for which the compound was classed as inactive.

Take `COP(=S)(OC)SCN1C(=O)c2ccccc2C1=O`: the compound was classed as inactive.

Consider `CC(O)CCO` (stereo not given), for which the outcome was inactive.

Take `Cn1cc(-c2ccccc2)c(=O)c(-c2cccc(C(F)(F)F)c2)c1`: the compound was called inactive.

What is called AC50 is the midpoint of the concentration-response curve, whichever way the signal moves. In the case of `Nc1ccc(Cl)cc1N`, the AC50 is 13.3 µM (active).

Consider `Oc1ccc2ccc3cccc4ccc1c2c34`, for which the compound was called inactive.

For the compound `CCCCCCCCn1sccc1=O`, the compound was called inactive.

As for `OCCCBr`, the result was inactive.

Regarding `CCCCOC(=O)c1ccccc1C(=O)OCc1ccccc1`, the outcome was inactive.

Consider `CC(C)N(Cc1ccccc1)C(=O)C(C)(C)C`, for which the compound was classed as inactive.

In the case of `CCC12COCN1COC2`, the compound was classed as inactive.

Take `N#CC(Br)(Br)C(N)=O`: the outcome was inactive.

Consider `N#CC(Br)Br`, for which the result was inactive.

As to `CC(C)(C)OOC(=O)c1ccccc1`, the outcome was inactive.

For `O=[N+]([O-])c1ccc(Oc2ccc(Cl)cc2Cl)cc1`, the compound was called inactive.

Regarding `CO[C@@H]1[C@H](OC(=O)NC(=O)CCl)CC[C@]2(CO2)[C@H]1[C@@]1(C)O[C@@H]1CC=C(C)C`, the compound was called inactive.

For the compound `CN(C)c1ccccc1`, the compound was called inactive.

For the compound `C[N+](C)(C)CC1CO1` (stereo not given), the call was inactive.

Regarding `Cc1ccc([N+](=O)[O-])cc1`, the compound was classed as inactive.

With `Clc1ccc(Cl)c(Cl)c1`, the result was inactive.

Regarding `Cc1cc(N=Nc2ccccc2C)ccc1N`, the AC50 is 3.37 µM (active).

Take `c1ccc2c(c1)oc1ccccc12`: the outcome was inactive.

Take `Clc1ccc(C(c2ccc(Cl)cc2)C(Cl)(Cl)Cl)cc1`: the outcome was inactive.

Values taken from PubChem BioAssay (EPA / NIEHS).
